Results on 15 compounds are retold here after PubChem BioAssay (NCATS).

Values joined by “and” are separate entries in the source; they are usually repeats but may differ in a detail not shown here. Equal values may be shown once. Inconclusive results are not listed. Some structures have more than one record in an assay (separate samples or runs), and their calls can disagree. Unmarked numbers belong to inactive results. Active and inactive are the calls of the source. The call rests on the fitted dose curve; in most records, active means well fitted inhibition curve with a large enough effect; inconclusive means small, poorly fitted or top-dose-only effect; inactive means flat fitted curve, though single readings scatter. Where a SMILES comes first, the peptide text is derived from it. Bridges are numbered along the chain shown (N, C = ends). [ ]: non-standard residue; d: D form. The star is where a group is joined. X1 = CCC(C)C(N)C1=NC(C(=O)*)CS1; dOrn = NCCC[C@@H](N)C(=O)O

The test system of one assay is CRL-7250. The experiment in a line: Cytotoxic Profiling of Annotated Libraries Using Quantitative High-Throughput Screening (AID 1296008). Further: potency means the concentration at half of the fitted maximal effect. On max response: on the % scale 0 is the no-effect control and ±100 the full control effect. The following applies: Five cell lines viability, CellTiter-Glo ATP luminescence, 48-72 h; max response: active compounds read low. In outline: (§1)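 Compounds were pin-transferred onto cells and incubated 48 or 72 hr at 37 degree Celsius, 95% humidity. CellTiter-Glo was added, plates sat 10 min at room temperature, then ATP-coupled luminescence was imaged as the viability read-out.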
(In general: ATP-based viability assays read luminescence as a measure of living cells.)

The next assay concerns HEK293. The assay is described as above. The following applies: Five cell lines viability, CellTiter-Glo ATP luminescence, 48-72 h; max response: active compounds read low. In outline: as §1
The test system of assay [1] is HaCat. The description is as above. Particulars: Five cell lines viability, CellTiter-Glo ATP luminescence, 48-72 h; max response: active compounds read low. The gist of the method:
as §1

Another assay concerns KB-3-1. Described as above. The following applies: Five cell lines viability, CellTiter-Glo ATP luminescence, 48-72 h; max response: active compounds read low. In outline: as §1
Another assay concerns NIH3T3. The description is as above. The following applies: Five cell lines viability, CellTiter-Glo ATP luminescence, 48-72 h; max response: active compounds read low. In outline: as §1
In assay [2] the test system is HACAT. In words: qHTS assay to identify novel small-molecules to repurpose for Merkel cell carcinoma treatment (AID 1296009). Particulars: MCC and control cell lines, CellTiter-Glo viability, 72 h; at 44.8 µM (top of the series) unless noted. The gist of the method:
(§2)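 Viability readout: ATP luminescence (CellTiter-Glo) after 72 hr drug exposure at 37 degree celsius. Dose-response format was 8 points for NPC and 11 points for MIPE; data normalized to in-plate controls.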

A further assay relates to HEK293T. The description is as above. The following applies: MCC and control cell lines, CellTiter-Glo viability, 72 h; series mostly up to 44.8 µM. The gist of the method:
as §2
Further: nearly all actives have a fitted effect of over 60% in size.

As to `NS(=O)(=O)NCCNc1nonc1C(=Nc1ccc(F)c(Br)c1)NO`, the max response was 3.38% and -8.95% with CRL-7250; -61.6% with HEK293; -46.4% in the assay with HaCat [1]; 4.58% and 8.99% with KB-3-1; -8.59% and -38.3% with NIH3T3. Besides, the call in the assay with HEK293, with HaCat [1], in the assay with NIH3T3 and with HACAT [2] was inactive. For the same compound, in the assay with HEK293T, the Potency entry is “inactive”.

`C[C@]12C=CC(=O)C=C1CC[C@@H]1[C@@H]2[C@@H](O)C[C@@]2(C)[C@H]1CC[C@]2(O)C(=O)COC(=O)CCC(=O)O`: the max response in the assay with CRL-7250 was 2.71%; with HEK293, -0.357%; in the assay with KB-3-1, 2.8%. In addition, the compound was classed as inactive in the assay on HaCat [1], in the assay with KB-3-1, with NIH3T3 and in the assay with HACAT [2].

`Cc1onc(-c2ccccc2)c1C(=O)N[C@@H]1C(=O)N2[C@@H]1SC(C)(C)[C@@H]2C(=O)O`: the max response is 4.38% in the assay on CRL-7250; 3.77% and -1.97% in the assay on HEK293; -3.02% and -31.5% in the assay on HaCat [1]. Further, the compound was classed as inactive in the assay with CRL-7250, in the assay on KB-3-1 and in the assay on NIH3T3.

In the case of `Cc1c(-c2ccnn2C)cc(C(=O)NCc2ccc(S(C)(=O)=O)cn2)c(=O)n1-c1cccc(C(F)(F)F)c1`, the max response is 0.591% and -4.37% and 3.84% in the assay on CRL-7250; -6.6% [middle of 4 runs] with HEK293; 0.936% and -17.4% and -7.73% in the assay with NIH3T3. For the same compound, the compound was called inactive with CRL-7250.

For `O=C(NC[C@H](O)CN1CCc2ccccc2C1)c1cc(NC2COC2)ncn1`, the max response in the assay with CRL-7250 was -6.51% and -13.6%; with HEK293, -6.86%; in the assay on HaCat [1], -0.448%; with NIH3T3, -2.53%. Moreover, the call with KB-3-1 and in the assay with NIH3T3 was inactive.

Turning to `CN(NC(=O)CC(=O)NN(C)C(=S)c1ccccc1)C(=S)c1ccccc1`, the Potency in the assay with CRL-7250 was 66 nM (active); in the assay with HEK293 it was 11.6 nM (active) and 13.2 nM (active); in the assay on KB-3-1, 0.0366 µM (active); with NIH3T3 it was 51.7 nM (active) and 26.3 nM (active). For the same compound, the outcome with HaCat [1] and in the assay on HACAT [2] was inactive.

With `CCC(C)C(N)C1=NC(C(=O)N[C@@H](CC(C)C)C(=O)N[C@H](CCC(=O)O)C(=O)N[C@H](C(=O)N[C@H]2CCCCNC(=O)[C@H](CC(N)=O)NC(=O)[C@@H](CC(=O)O)NC(=O)[C@H](Cc3cnc[nH]3)NC(=O)[C@@H](Cc3ccccc3)NC(=O)[C@H]([C@@H](C)CC)NC(=O)[C@@H](CCCN)NC2=O)[C@@H](C)CC)CS1` (stereo not given in full) (X1-L[dE]IK[dOrn]I[dF]H[dD]N; lactam 4-C), the max response with CRL-7250 is 2.99% and -28%; in the assay on HEK293, -1.63% and -10.3%; with KB-3-1, 8.49%; in the assay on NIH3T3, 2.78%. Besides, the call with HaCat [1] and in the assay on KB-3-1 was inactive. The outcome with HACAT [2] is “inactive [at 17.4 µM]”.

Consider `CC(C)Nc1cc(-c2c[nH]c(C(=O)N[C@H](CO)c3cccc(Cl)c3)c2)c(Cl)cn1`, for which the max response in the assay on CRL-7250 is -4.72%; in the assay with HEK293 it was -74.1%; with KB-3-1, -26.9%. Besides, the Potency in the assay on HEK293 is 26.3 µM (active); in the assay with HaCat [1] it was 2.59 µM (active) and 14.8 µM (active).

`Cc1nc2c(-c3cnc(N)nc3)nc(N3CCOCC3)nc2n1C(C)C`: the Potency in the assay with CRL-7250 is 291 nM (active) and 7.4 nM (active); in the assay on HEK293, 326 nM (active) and 23.4 nM (active); with HaCat [1] it was 2.06 µM (active) and 132 nM (active); in the assay on KB-3-1, 0.461 µM (active); in the assay with NIH3T3, 1.16 µM (active) and 234 nM (active).

As to `OC[C@H]1O[C@@H](OCCc2ccc(O)cc2)[C@H](O)[C@@H](O)[C@@H]1O`, the max response was 1.66% in the assay with CRL-7250; -4.41% in the assay on HEK293; 7.2% and 9.78% in the assay on KB-3-1; -4.78% in the assay on NIH3T3. Besides, the call in the assay with HaCat [1] and in the assay with HACAT [2] was inactive.

Regarding `CN(C)c1cccc(-c2c3c(=O)n(-c4ccccc4Cl)[nH]c3cc(=O)n2C)c1`, the results for the max response in the assay on CRL-7250, with KB-3-1 and in the assay with NIH3T3 were 3.76%, 5.47% and -12.2%, respectively. In addition, the Potency in the assay with HEK293 is 5.88 µM (active); in the assay on HaCat [1], 14.8 µM (active). Also, the compound was called inactive in the assay with HEK293, in the assay on HaCat [1], in the assay on NIH3T3 and in the assay with HACAT [2]. Moreover, the Potency result with HEK293T was “inactive”.

In the case of `COc1c(C)c(C(=O)c2ccc(N)c(C(=O)O)c2)n2ccccc12`, the max response was -6.91% with CRL-7250; -16.3% in the assay with HEK293; -0.372% with HaCat [1]; 4.57% and 7.45% with KB-3-1. Besides, the call in the assay with HaCat [1] and in the assay with HACAT [2] was inactive.

As for `NS(=O)(=O)OC[C@@H]1C[C@@H](n2ccc3c(N[C@H]4CCc5ccccc54)ncnc32)C[C@@H]1O`, the Potency in the assay with CRL-7250 is 1.3 µM (active) and 651 nM (active); with HEK293, 291 nM (active) and 366 nM (active); with HaCat [1] it was 5.17 µM (active).

Consider `COc1cc(N2CCC(O)CC2)ccc1Nc1cc(Nc2ccccc2S(=O)(=O)C(C)C)c2cc[nH]c2n1`, for which the Potency is 33100 nM (active) in the assay with CRL-7250; 12.8 µM (active) and 11.7 µM (active) with HEK293; 8.31 µM (active) in the assay with HaCat [1]; 14.3 µM (active) with KB-3-1; 4.67 µM (active) in the assay with NIH3T3. Also, the max response with CRL-7250 was -7.16%.

`CCN[C@@H]1C[C@H](N)[C@@H](O[C@H]2OC(CN)=CC[C@H]2N)[C@H](O)[C@H]1O[C@H]1OC[C@](C)(O)[C@H](NC)[C@H]1O`: the max response was -13% with CRL-7250; -0.314% in the assay on HEK293; 9.12% in the assay on KB-3-1; -0.755% and 2.29% in the assay on NIH3T3. The compound was classed as inactive in the assay with CRL-7250, with HaCat [1], in the assay with KB-3-1 and with HACAT [2].
